Measured values published in PubChem BioAssay.
Active and inactive are the calls of the source.

What was measured:
[1] = system: Plasmodium falciparum Sir2 (PF13_0152, Sir2A); experiment: Plasmodium falciparum Sir2A binding compounds – biochemical, small-molecule microarray, 635 nm fluorescence, primary screen (AID 1098); conditions: fluorescence 635 nm, higher = more signal;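 note: score merges spot fluorescence intensity with its signal-to-noise ratio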
[2] = probe aDKK1 binding to arrayed compounds – biochemical, biotinylated probe, 635/667 nm fluorescence, primary screen (AID 1099); conditions: small-molecule microarray, higher = more signal;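 note: score merges 667nm spot fluorescence with signal to noise across triplicate slides; reference of the scale not given here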
[3] = probe aCHRDL2 binding to arrayed compounds – biochemical, biotinylated probe, 635/667 nm fluorescence, primary screen (AID 1100); conditions: small-molecule microarray, higher = more signal
[4] = change in splice reporter luminescence, either direction, cell-based, HEK293, spliceosome inhibition project, primary screen (AID 1101); conditions: HEK293 splicing luciferase reporter, 24 h, higher = more signal, called active from +8 up or from −8 down;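 note: HEK293 cells carrying a splicing-competent luciferase reporter gene; test concentration not given here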
[5] = target: Fibroblast growth factor 10 (Homo sapiens) (UniProt O15520); experiment: compounds binding fibroblast growth factor 10 – biochemical, small-molecule microarray, 635 nm fluorescence, primary screen (AID 1102); conditions: FGF10 binding, fluorescence 635 nm, higher = more signal
[6] = system: glycogen synthase kinase-3 (GSK3A per assay name; protocol says GSK3B); experiment: compounds binding glycogen synthase kinase-3 – biochemical, small-molecule microarray, 635 nm fluorescence, GSK3A, primary screen (AID 1103); conditions: fluorescence 635 nm, higher = more signal; note: the record names both GSK3A and GSK3B
[7] = target: Epidermal growth factor receptor (Homo sapiens) (UniProt P00533); experiment: compounds binding epidermal growth factor receptor – biochemical, small-molecule microarray, 635 nm fluorescence, primary screen (AID 1104); conditions: EGFR binding, higher = more signal;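 note: score merges 667 nm emission intensity with spot signal to noise over triplicate slides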
[8] = target: Follistatin-related protein 3 (Homo sapiens) (UniProt O95633); experiment: compounds binding follistatin-related protein 3 – biochemical, small-molecule microarray, 635 nm fluorescence, primary screen (AID 1105); conditions: FSTL3 binding, higher = more signal;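 note: score merges emission near 667 nm and signal to noise per printed spot across three slides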
[9] = target: Dickkopf-related protein 1 (Homo sapiens) (UniProt O94907); experiment: small molecules binding DKK1 protein – biochemical, small-molecule microarray, 635 nm fluorescence scan, primary screen (AID 1106); conditions: higher = more signal;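 note: score merges emission near 667 nm with signal to noise over three replicate slides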
[10] = system: Inhibin beta A chain (activin A); experiment: small molecules binding activin A – biochemical, small-molecule microarray, 635 nm fluorescence scan, primary screen (AID 1107); conditions: INHBA, higher = more signal;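 note: mouse activin A protein probed at 4.33 µg/mL on printed slides; score merges bound-protein fluorescence near 667 nm with spot signal-to-noise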

Chain of Epidermal growth factor receptor (Homo sapiens) (P00533 whole entry, looked up): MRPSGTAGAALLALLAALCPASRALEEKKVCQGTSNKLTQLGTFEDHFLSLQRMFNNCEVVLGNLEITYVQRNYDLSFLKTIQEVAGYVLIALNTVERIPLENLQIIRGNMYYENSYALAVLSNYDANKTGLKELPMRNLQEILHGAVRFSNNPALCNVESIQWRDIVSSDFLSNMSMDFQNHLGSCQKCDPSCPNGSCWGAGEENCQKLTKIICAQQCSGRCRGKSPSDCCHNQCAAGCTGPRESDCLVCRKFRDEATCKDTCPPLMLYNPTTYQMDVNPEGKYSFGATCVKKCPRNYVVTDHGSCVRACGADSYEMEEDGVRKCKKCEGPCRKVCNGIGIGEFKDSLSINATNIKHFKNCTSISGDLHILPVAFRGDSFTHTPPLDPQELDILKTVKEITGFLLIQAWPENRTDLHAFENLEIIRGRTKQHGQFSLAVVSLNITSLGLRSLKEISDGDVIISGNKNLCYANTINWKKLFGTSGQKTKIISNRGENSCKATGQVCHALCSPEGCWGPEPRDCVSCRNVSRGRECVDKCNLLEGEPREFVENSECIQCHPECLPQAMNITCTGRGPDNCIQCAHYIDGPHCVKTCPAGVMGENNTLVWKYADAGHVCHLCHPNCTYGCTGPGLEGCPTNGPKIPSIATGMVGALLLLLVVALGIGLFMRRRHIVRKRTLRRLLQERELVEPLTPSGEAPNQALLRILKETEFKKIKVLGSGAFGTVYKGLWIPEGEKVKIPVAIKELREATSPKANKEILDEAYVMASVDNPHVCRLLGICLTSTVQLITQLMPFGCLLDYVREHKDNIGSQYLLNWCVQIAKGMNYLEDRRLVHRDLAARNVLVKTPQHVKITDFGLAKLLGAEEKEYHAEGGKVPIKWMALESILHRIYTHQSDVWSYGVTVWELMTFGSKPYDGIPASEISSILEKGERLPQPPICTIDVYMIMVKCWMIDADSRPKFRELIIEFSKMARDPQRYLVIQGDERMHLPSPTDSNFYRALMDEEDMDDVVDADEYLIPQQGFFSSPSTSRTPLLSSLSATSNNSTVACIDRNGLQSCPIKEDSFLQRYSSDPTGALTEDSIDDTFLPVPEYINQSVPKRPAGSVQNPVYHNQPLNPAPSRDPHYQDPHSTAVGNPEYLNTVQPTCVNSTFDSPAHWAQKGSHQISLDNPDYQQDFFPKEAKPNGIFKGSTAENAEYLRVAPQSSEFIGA
Chain of Fibroblast growth factor 10 (Homo sapiens) (O15520 whole entry, looked up): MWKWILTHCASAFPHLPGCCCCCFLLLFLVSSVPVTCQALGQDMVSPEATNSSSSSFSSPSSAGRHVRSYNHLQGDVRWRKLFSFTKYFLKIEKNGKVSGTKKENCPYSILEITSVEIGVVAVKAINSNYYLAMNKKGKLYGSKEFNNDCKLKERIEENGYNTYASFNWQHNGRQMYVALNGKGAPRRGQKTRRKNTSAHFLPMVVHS
Chain of Dickkopf-related protein 1 (Homo sapiens) (O94907 whole entry, looked up): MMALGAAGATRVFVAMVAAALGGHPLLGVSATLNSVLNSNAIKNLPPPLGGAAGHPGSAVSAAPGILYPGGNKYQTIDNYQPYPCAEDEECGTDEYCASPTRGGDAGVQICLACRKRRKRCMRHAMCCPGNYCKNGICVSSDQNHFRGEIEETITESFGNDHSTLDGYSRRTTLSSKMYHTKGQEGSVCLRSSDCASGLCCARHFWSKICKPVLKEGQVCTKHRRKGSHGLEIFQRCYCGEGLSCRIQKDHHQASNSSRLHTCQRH
Chain of Follistatin-related protein 3 (Homo sapiens) (O95633 whole entry, looked up): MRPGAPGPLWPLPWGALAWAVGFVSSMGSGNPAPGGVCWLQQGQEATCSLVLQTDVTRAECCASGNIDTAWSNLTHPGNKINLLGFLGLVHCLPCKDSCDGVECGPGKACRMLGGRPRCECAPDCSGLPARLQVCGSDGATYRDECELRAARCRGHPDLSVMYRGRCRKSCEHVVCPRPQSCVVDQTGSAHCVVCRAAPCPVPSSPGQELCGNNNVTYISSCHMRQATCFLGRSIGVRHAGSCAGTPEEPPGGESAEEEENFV

| Compound | composite z-score [1] | composite z-score [2] | composite z-score [3] | z-score [4] | composite z-score [5] | composite z-score [6] | composite z-score [7] | composite z-score [8] | composite z-score [9] | composite z-score [10] |
| --- | --- | --- | --- | --- | --- | --- | --- | --- | --- | --- |
| COc1ccc(OC[C@@H](CO)OC)cc1 | -0.276 | -0.233 | -0.401 | 1.18 (inactive) | 0.428 | 0.405 | 0.202 | 0.475 | 0.321 | 0.512 |
| CO[C@H]1COC(=O)[C@H](CCSC)NC(=O)CC=C[C@@H](C)[C@H](OC)COC(=O)[C@@H](OCc2ccccc2)C=C[C@@H]1C | 0.988 | -0.488 | -0.513 | 0.45 (inactive) | 0.605 | 0.751 | 0.975 | 0.922 | 1.38 | 0.824 |
| CO[C@@H]1[C@H](O)CO[C@H]1C=Cc1ccccc1 | 1.55 | -0.261 | -0.41 | -0.0979 (inactive) | 0.961 | -0.135 | 0.0571 | 0.211 | 0.365 | 0.512 |
| CCN1C(=O)[C@H]2[C@H]3[C@H](O)[C@H](O)CC(=NOCC[C@@H]4C=C[C@H](OC(C)=O)[C@@H](COC(C)=O)O4)[C@@H]3CC[C@H]2C1=O | 0.0458 | -0.107 | -0.426 | -0.0787 (inactive) | 0.476 | 0.0008 | 0.498 | 0.38 | 0.476 | 0.079 |
| COC(=O)C(C(=O)OC)C1CCCC(=O)C1 (stereo not given) | 0.377 | -0.207 | -0.618 | -0.388 (inactive) | 0.755 | 0.772 | 0.399 | 0.508 | 0.978 | 0.151 |
| COc1ccc(O[C@H]2C=C[C@@H](c3ccccc3)O[C@@H]2CON=C(C)CCN2CCCc3nc(C)c(C)cc32)cc1 | 0.625 | -0.325 | -0.156 | -0.204 (inactive) | 0.735 | 0.73 | 0.227 | 0.616 | 0.552 | 0.917 |
| O=C1[C@H]2[C@H]3[C@H](O)[C@H](O)CC(=NOCc4ccccc4)[C@H]3CC[C@H]2C(=O)N1C1CCCCC1 | 0.817 | -0.163 | -0.301 | 0.395 (inactive) | 0.378 | 0.338 | 0.511 | 0.448 | 0.79 | -0.0077 |
| CC(C)=CCCC(C)=CCON=C1C[C@@H](O)[C@@H](O)[C@@H]2[C@@H]3C(=O)N(Cc4ccc5c(c4)OCO5)C(=O)[C@@H]3CC[C@@H]12 | 0.769 | -0.268 | -0.451 | 0.0709 (inactive) | 1.01 | 0.579 | 0.696 | 1.03 | 0.915 | 1.3 |
| CC(C)CON=C1C[C@@H](O)[C@@H](O)[C@@H]2[C@@H]3C(=O)N(Cc4ccc5c(c4)OCO5)C(=O)[C@@H]3CC[C@@H]12 | 0.409 | -0.218 | -0.208 | 0.0483 (inactive) | 0.0677 | -0.315 | -0.203 | -0.0661 | -0.337 | -0.0043 |
| CC(C)=NOC(C)CN1CCCc2nc(C)c(C)cc21 (stereo not given) | 1.19 | -0.446 | -0.696 | 0.484 (inactive) | 0.809 | 1.1 | 0.697 | 1.16 | 0.63 | 0.206 |
| C[C@]12CCC3c4ccc(OCC5CO5)cc4CCC3C1CC[C@@H]2O (stereo not given in full) | 0.728 | 0.527 | 0.596 | 0.147 (inactive) | 0.457 | -0.309 | 0.182 | 0.239 | 0.0294 | 0.944 |
| C=CC[C@@H]1C=C[C@H](Oc2ccc(C)cc2)[C@@H](COC(=O)NCc2cccc3ccccc23)O1 | 0.45 | -0.129 | 0.0944 | -0.566 (inactive) | 0.575 | -0.224 | -0.156 | 0.201 | 0.142 | 1.03 |
| COCC#Cc1ccc([C@@H]2N[C@H](C(=O)O)CC[C@H]2C)cc1 | -0.331 | 0.159 | -0.0016 | -1.63 (inactive) | 0.129 | 0.223 | 0.362 | 0.246 | 0.302 | 0.784 |
| CC(=O)OC[C@H]1O[C@H](CCON=C(C)C)C=C[C@@H]1OC(C)=O | 0.475 | -0.22 | 0.116 | 0.384 (inactive) | -0.0068 | -0.329 | 0.187 | 0.296 | 0.41 | 1.12 |
| CCOC(=O)[C@H](Cc1ccccc1)NC(=O)CCC1CC(OC(=O)NCc2cccc3ccccc23)CC2(CCCC(COC(=O)NCc3ccc4c(c3)OCO4)O2)O1 (stereo not given in full) | 0.216 | -0.0102 | -0.343 | 0.277 (inactive) | 0.587 | -0.0333 | 0.179 | 0.224 | 0.141 | 0.325 |
| COc1ccc(COC(=O)NN=C2C[C@@H](O)[C@@H](O)[C@@H]3[C@@H]4C(=O)N(C5CCCCC5)C(=O)[C@@H]4CC[C@@H]23)cc1 | -0.123 | 0.202 | 1.38 | 0.299 (inactive) | -0.28 | -0.145 | -0.583 | -0.248 | -0.88 | 0.105 |
| O=C1C=C[C@@H](O)[C@@H]2[C@@H]3C(=O)N(c4cccc(Oc5ccccc5)c4)C(=O)[C@@H]3CC[C@@H]12 | 0.378 | -0.147 | -0.597 | -0.856 (inactive) | 0.322 | 0.499 | 0.386 | 0.438 | 0.503 | -0.0914 |
| O=C1[C@H]2[C@H]3[C@H](O)[C@H](O)CC(=NO[C@@H]4O[C@H](CO)[C@@H](O)[C@H](O)[C@H]4O)[C@@H]3CC[C@H]2C(=O)N1c1cccc(Oc2ccccc2)c1 | 0.405 | -0.327 | -0.595 | 0.302 (inactive) | 0.659 | 0.736 | 0.778 | 0.711 | 0.701 | 0.374 |
| O=C1C[C@@H](O)[C@@H](O)[C@@H]2[C@@H]3C(=O)N(c4ccc(F)cc4F)C(=O)[C@@H]3CC[C@H]12 | 0.88 | -0.0704 | -0.511 | 0.759 (inactive) | 0.514 | 0.662 | 0.394 | 0.638 | 0.597 | 0.148 |
| CC(C)[C@@H](OCc1ccccc1)[C@H](C)C=NOC[C@@H](O)[C@H]1O[C@@H]2OC(C)(C)O[C@@H]2[C@H]1O | 0.635 | -0.0784 | -0.609 | -0.262 (inactive) | 0.355 | 0.151 | 0.677 | 0.628 | 0.254 | -0.519 |
| O=C1C2=CC[C@H]3C(=O)N(Cc4ccccc4)C(=O)[C@H]3[C@H]2[C@H](O)[C@@H]2O[C@H]12 | 1.47 | -0.211 | -0.417 | 6.91 (inactive) | 0.0121 | -0.569 | 0.41 | -0.1 | 0.245 | -0.0664 |
| CCOC(=O)[C@H](Cc1ccccc1)NC(=O)CCC1CC(OC(=O)NCc2cccc3ccccc23)CC2(CCCC(COC(=O)NCCOc3ccccc3)O2)O1 (stereo not given in full) | 1.2 | -0.351 | -0.477 | -1.82 (inactive) | 0.441 | 0.974 | 0.575 | 0.579 | 0.504 | 0.011 |
| C#CCCCON=C1C[C@@H](O)[C@@H](O)[C@@H]2[C@@H]3C(=O)N([C@@H](C)c4ccccc4)C(=O)[C@@H]3CC[C@@H]12 | 0.563 | -0.292 | 0.0951 | -0.0154 (inactive) | -0.723 | -0.521 | 0.377 | -0.447 | -0.67 | 0.718 |
| CON(C)C(=O)c1nnc2c(n1)[nH]c1ccccc12 | 0.214 | 0.256 | -0.0786 | -0.562 (inactive) | 0.692 | 0.217 | 0.319 | 0.651 | 0.377 | 0.221 |
